Results from PubChem BioAssay (Tox21).
Results filed as inconclusive are left out. Active and inactive are the calls of the source. Unless noted, calls come from the whole dose curve.

How the values were obtained:
[1] = molecular target: Gonadotropin-releasing hormone receptor (Homo sapiens) (UniProt P30968); test: Human gonadotropin-releasing hormone receptor (GnRHR) small molecule agonists, calcium flux assay in GnRHR-HEK293 cells (AID 1920063); note: nearly all actives have a fitted effect of over 35% in size
Gonadotropin-releasing hormone receptor (Homo sapiens), sequence (P30968 whole entry, looked up): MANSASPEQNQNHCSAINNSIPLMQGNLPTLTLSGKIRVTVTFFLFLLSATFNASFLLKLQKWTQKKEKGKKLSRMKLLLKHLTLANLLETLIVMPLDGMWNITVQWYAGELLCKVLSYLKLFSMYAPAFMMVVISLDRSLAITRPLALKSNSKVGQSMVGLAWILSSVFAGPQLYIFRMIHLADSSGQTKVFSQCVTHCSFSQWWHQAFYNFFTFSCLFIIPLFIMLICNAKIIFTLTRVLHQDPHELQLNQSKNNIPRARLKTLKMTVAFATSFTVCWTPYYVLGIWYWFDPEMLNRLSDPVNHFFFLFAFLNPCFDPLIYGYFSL
Summary of the method: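 GnRHR-HEK293, 1500 cells/well, 18 h 37 C/5% CO2; Ca dye 1 h 37 C; cpd pinned (DMSO), agonist mode; kinetic FL 480/540, 3 min, 1 s reads; 15 conc, n=3.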

[2] = molecular target: KiSS-1 receptor (Homo sapiens) (UniProt Q969F8); test: Human kisspeptin (KISS1R) small molecule agonists, calcium flux assay in KISS1R-HEK293 cells (AID 1920064; active = well fitted activation curve with a large enough effect in the repeat runs)
KiSS-1 receptor (Homo sapiens), sequence (Q969F8 whole entry, looked up): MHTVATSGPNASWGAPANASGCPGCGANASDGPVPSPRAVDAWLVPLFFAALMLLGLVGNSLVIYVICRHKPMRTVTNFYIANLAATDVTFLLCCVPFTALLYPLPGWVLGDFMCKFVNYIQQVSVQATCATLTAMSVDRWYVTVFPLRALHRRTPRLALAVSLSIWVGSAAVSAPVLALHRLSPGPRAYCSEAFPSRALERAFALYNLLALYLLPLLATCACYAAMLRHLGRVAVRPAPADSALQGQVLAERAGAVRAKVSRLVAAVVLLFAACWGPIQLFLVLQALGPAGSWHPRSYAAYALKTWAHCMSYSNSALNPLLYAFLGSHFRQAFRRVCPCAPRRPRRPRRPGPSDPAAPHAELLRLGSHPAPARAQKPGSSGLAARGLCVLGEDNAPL
Summary of the method: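 Stable human KISS1R HEK293 line; 18 h plating, 37 C/5% CO2; calcium dye 1 h 37 C; compound pin transfer; kinetic fluorescence Ex/Em 480/540, 3 min.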

[3] = G protein-coupled receptor (GPCR) small molecule agonists, calcium flux assay: HEK293 wild type cell line counter screen (AID 1920065)
Summary of the method: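 Kinetic fluorescence at Ex/Em 480/540, recorded every second over 3 min, served as the read-out after compound addition. Each compound was tested at 15 concentrations in triplicate on cells pre-loaded with calcium dye for 1 h.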

[4] = cAMP Responsive Elements (CRE) small molecule agonists, cell-based qHTS assay (AID 1963590)
Summary of the method: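 HEK 293T CRE-bla, 2,000 cells/well, 18 h preincubation 37 C/5% CO2; cpds (DMSO) pinned, 3 h; LiveBLAzer B/G FRET substrate, 2 h RT.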

[5] = cAMP Responsive Elements (CRE) small molecule antagonists, cell-based qHTS assay (AID 1963591; active = well fitted inhibition curve with a large enough effect in the signal ratio in the repeat runs, not every such curve was filed as active; the % refers to the signal ratio)
Summary of the method: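 Beta-lactamase reporter read by FRET substrate (LiveBLAzer B/G) after 2 h at room temperature. CRE-bla HEK293T cells had received compound plus 0.25 uM (final) NKH477 for 3 h at 37 °C.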

[6] = molecular target: Beta-2 adrenergic receptor (Homo sapiens) (UniProt P07550); test: Adrenergic beta2 receptor (ADRB2) small molecule antagonists, cell-based qHTS assay (AID 1963592); note: nearly all actives have a fitted effect of over 50% in size; note: potency is the fitted concentration of half-maximal effect; for activity change, negative = inhibition: series mostly up to about 92 µM
Beta-2 adrenergic receptor (Homo sapiens), sequence (P07550 whole entry, looked up): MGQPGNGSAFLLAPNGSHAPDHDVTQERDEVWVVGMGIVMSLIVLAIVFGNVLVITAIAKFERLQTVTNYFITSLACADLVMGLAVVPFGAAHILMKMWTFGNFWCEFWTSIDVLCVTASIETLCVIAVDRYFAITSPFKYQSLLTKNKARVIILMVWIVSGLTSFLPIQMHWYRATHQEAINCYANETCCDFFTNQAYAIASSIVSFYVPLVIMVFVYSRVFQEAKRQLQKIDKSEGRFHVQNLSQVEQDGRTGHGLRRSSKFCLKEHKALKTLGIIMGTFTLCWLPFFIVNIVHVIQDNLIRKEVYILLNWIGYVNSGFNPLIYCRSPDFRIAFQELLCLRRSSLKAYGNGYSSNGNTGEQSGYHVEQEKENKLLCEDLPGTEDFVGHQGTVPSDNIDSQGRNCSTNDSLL
Summary of the method: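 Cells (CHO, stable ADRB2 overexpression) incubated 18-20hr at 37C; compounds added from DMSO; agonist mix (1nM isoproterenol, 100uM IBMX, 25uM Ro-20-1724) added; 0.5hr RT; d2-cAMP and anti-cAMP-cryptate added; 1hr RT; 665/615 nm read.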

[7] = molecular target: D(2) dopamine receptor (Homo sapiens) (UniProt P14416); test: Dopamine D2 receptor (DRD2) small molecule antagonists, cell-based qHTS assay (AID 1963595; active = well fitted inhibition curve with a large enough effect in the signal ratio in the repeat runs, with a control signal flat; the % refers to the signal ratio)
D(2) dopamine receptor (Homo sapiens), sequence (P14416 whole entry, looked up): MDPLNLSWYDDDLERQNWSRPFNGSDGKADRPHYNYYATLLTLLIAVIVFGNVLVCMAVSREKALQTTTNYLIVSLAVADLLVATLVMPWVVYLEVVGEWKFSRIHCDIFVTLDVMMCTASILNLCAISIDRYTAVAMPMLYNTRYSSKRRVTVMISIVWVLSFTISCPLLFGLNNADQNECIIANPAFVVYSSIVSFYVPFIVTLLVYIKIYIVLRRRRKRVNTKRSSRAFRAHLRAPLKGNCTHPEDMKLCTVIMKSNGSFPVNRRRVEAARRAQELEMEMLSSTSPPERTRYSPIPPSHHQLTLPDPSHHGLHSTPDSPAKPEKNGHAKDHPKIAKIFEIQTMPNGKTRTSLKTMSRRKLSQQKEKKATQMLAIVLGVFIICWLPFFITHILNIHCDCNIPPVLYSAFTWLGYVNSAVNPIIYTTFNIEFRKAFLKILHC
Summary of the method: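 Stable D2 receptor HEK293 line, 24 h after seeding. Compound preincubated 10 min, then quinpirole (12 nM) with forskolin analogue NKH477 (200 nM), 30 min, room temperature. Detection by time-resolved FRET of cAMP.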

[8] = p53 small molecule agonists, cell-based qHTS assay (AID 1963582; active = well fitted activation curve with a large enough effect in the signal ratio in the repeat runs, not every such curve was filed as active; the % refers to the signal ratio)
Summary of the method: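 Reporter line: p53RE-bla. Pre-incubation 5 h, 37 C, 5% CO2; compound (DMSO, pin tool) 16 h, 37 C; B/G FRET substrate 2 h RT; fluorescence intensity read.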

[9] = molecular target: 5-hydroxytryptamine receptor 2A (Homo sapiens) (UniProt P28223); test: 5-hydroxytryptamine receptor 2A (HTR2A) small molecule agonists, cell-based qHTS assay (AID 1963587); note: nearly all actives have a fitted effect of over 30% in size
5-hydroxytryptamine receptor 2A (Homo sapiens), sequence (P28223 whole entry, looked up): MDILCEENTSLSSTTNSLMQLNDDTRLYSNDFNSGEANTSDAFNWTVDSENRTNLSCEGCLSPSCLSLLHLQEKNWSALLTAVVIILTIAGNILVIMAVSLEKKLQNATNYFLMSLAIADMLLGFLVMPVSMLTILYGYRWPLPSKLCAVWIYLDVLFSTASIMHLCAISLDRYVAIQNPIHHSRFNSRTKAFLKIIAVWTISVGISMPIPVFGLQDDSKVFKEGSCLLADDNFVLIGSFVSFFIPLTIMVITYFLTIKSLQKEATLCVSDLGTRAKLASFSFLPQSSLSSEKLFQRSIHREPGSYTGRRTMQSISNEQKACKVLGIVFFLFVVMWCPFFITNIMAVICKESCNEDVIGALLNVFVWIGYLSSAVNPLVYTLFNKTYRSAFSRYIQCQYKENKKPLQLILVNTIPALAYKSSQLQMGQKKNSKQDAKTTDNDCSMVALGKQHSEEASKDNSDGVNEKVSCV
Summary of the method: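 CHO cells stably expressing human HTR2A, plated 18 h, loaded with calcium dye 1 h at 37 C. Agonist mode: compounds added and intracellular calcium fluorescence recorded kinetically for 2 min at 1 sec intervals.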

[10] = molecular target: Muscarinic acetylcholine receptor M1 (Homo sapiens) (UniProt P11229); test: Cholinergic receptor muscarinic 1 (CHRM1) small molecule antagonists, cell-based qHTS assay (AID 1963588); note: nearly all actives have a fitted effect of over 40% in size
Muscarinic acetylcholine receptor M1 (Homo sapiens), sequence (P11229 whole entry, looked up): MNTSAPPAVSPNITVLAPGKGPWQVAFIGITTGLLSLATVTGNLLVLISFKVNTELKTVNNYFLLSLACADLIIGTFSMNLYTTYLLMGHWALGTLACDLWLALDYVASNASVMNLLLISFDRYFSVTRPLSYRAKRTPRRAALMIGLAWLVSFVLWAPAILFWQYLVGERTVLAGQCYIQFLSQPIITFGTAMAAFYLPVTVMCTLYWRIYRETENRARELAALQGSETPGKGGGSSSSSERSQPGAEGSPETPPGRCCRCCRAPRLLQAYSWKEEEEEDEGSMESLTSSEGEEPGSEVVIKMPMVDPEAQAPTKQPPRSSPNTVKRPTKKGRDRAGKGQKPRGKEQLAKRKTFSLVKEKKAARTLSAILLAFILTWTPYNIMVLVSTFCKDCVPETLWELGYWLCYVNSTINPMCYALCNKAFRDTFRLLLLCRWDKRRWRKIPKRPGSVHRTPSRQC
Summary of the method: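 CHRM1-CHO calcium-flux assay, antagonist mode. Cells were seeded 18 h, dye-loaded 1 h at 37 C and given compound for 5 min at RT, then acetylcholine was added at 50nM. FDSS fluorescence was read 3 min; 15 concentrations, three runs.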

[11] = molecular target: Muscarinic acetylcholine receptor M1 (Homo sapiens) (UniProt P11229); test: Cholinergic receptor muscarinic 1 (CHRM1) small molecule agonists, cell-based qHTS assay (AID 1963589); note: nearly all actives have a fitted effect of over 35% in size
Summary of the method: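 Human M1 in stable CHO line; 18 h plating, 1 h dye load 37 C; cpd added (agonist mode); Ca2+ fluorescence kinetic read, 1 s intervals; 15 conc, 3 runs.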

[12] = molecular target: Beta-2 adrenergic receptor (Homo sapiens) (UniProt P07550); test: Adrenergic beta2 receptor (ADRB2) small molecule agonists, cell-based qHTS assay (AID 1963593);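 note: CHO cells stably overexpressing human ADRB2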
Summary of the method: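 CHO cells stably over-expressing ADRB2 were plated overnight at 37C, then dosed with compounds plus a stimulation mix containing 100uM IBMX and 25uM Ro-20-1724 for 0.5hr at room temperature. cAMP was measured by HTRF competition, 1hr.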

[13] = molecular target: D(2) dopamine receptor (Homo sapiens) (UniProt P14416); test: Dopamine D2 receptor (DRD2) small molecule agonists, cell-based qHTS assay (AID 1963594); note: nearly all actives have a fitted effect of over 35% in size
Summary of the method: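 HEK293 cells stably expressing human DRD2, pre-treated with PDE inhibitor Ro20-1724 (0.1 mM final) and compound 10 min at room temperature, then stimulated with NKH477 (200nM […]) for 30 min. cAMP read by HTRF (665/620 nm).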

[14] = p53 small molecule agonists, cell-based qHTS assay with human liver microsomes (AID 1963577)
Summary of the method: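 Fluorescence of the beta-lactamase reporter in p53RE-bla cells, detected with LiveBLAzer substrate (2 h, room temperature, dark), served as the read-out after 16 h compound exposure at 37 C with human liver microsomes and NADPH, each 0.5 mg/mL final.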

[15] = p53 small molecule agonists, cell-based qHTS assay with rat liver microsomes (AID 1963578); note: potency is the fitted concentration of half-maximal effect
Summary of the method: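 Cells carrying a p53 response element–beta-lactamase reporter were plated and rested 5 h, then dosed with compound in DMSO plus rat liver microsomes and NADPH, each at 0.5 mg/mL final. After 16 h at 37 C, LiveBLAzer substrate was added for 2 h.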

[16] = p53 small molecule agonists, cell-based qHTS assay with human liver microsomes: qHTS cell viability counter screen (AID 1963579); note: nearly all actives have a fitted effect of over 45% in size; note: potency is the fitted concentration of half-maximal effect
Summary of the method: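 Cytotoxicity counter screen: p53RE-bla, 4,000 cells/well; 5 h settle, 37 C/5% CO2; cpd + HLM 0.5 mg/mL + NADPH 0.5 mg/mL (final); 16 h, 37 C; CellTiter-Glo, 30 min RT, luminescence.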

[17] = p53 small molecule agonists, cell-based qHTS assay: qHTS cell viability counter screen (AID 1963581); note: nearly all actives have a fitted effect of over 45% in size
Summary of the method: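 HCT-116 p53RE-bla cells, 4,000/well, plated 5 h before compound pin transfer; 16 h at 37 C; bla substrate 2 h RT; then CellTiter-Glo, 30 min RT, luminescence.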

[18] = molecular target: 5-hydroxytryptamine receptor 2A (Homo sapiens) (UniProt P28223); test: 5-hydroxytryptamine receptor 2A (HTR2A) small molecule antagonists, cell-based qHTS assay (AID 1963586); note: nearly all actives have a fitted effect of over 45% in size
Summary of the method: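 Antagonist-mode intracellular calcium assay: DOI (4 nM) added after 5 min compound pre-incubation at room temperature to dye-loaded HTR2A-CHO cells. Fluorescence followed for 3 min, sampled every second.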

[19] = p53 small molecule agonists, cell-based qHTS assay with rat liver microsomes: qHTS cell viability counter screen (AID 1963580); note: nearly all actives have a fitted effect of over 45% in size
Summary of the method: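 p53RE-bla HCT-116 cells were exposed 16 h at 37 C to compounds with rat liver microsomes (0.5 mg/mL) and NADPH (0.5 mg/mL). Viability was measured in the same wells as ATP content by CellTiter-Glo luminescence.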
% is set by controls: 0 for no effect and ±100 for the full control effect.

CN1[C@@H]2CC[C@H]1CC(OC(=O)C(CO)c1ccccc1)C2 (some centres not stated)
inactive: Potency [1] | Potency [2] | Potency [3] | Potency [4] | Potency [5] | Potency [6] | Potency [7]

CS(=O)(=O)c1ccc([C@@H](O)[C@@H](CF)NC(=O)C(Cl)Cl)cc1
inactive: Potency [1] | Potency [2] | Potency [3] | Potency [8] | Potency [9] | Potency [10] | Potency [11] | Potency [4] | Potency [5] | Potency [6] | Potency [12] | Potency [13] | Potency [7]

O=C(O)O
inactive: activity change [1] 1.69% [at 5.22 µM, active compounds read high] | activation [2] 0.0823% [at 6.97 µM] | activation [14] -14.9% [at 5.99 µM] | activation [15] -6.42% [at 5.99 µM] | activity change, negative = cytotoxicity [16] -18.2% [at 5.99 µM] | activity change, negative = cytotoxicity [17] 11.6% [at 5.99 µM] | activation [8] -4.58% [at 5.99 µM] | activity, negative = inhibition [18] 11.9% [at 5.62 µM] | activation [9] -3.03% [at 7.02 µM] | activity, negative = inhibition [10] -13.8% [at 5.58 µM] | activation [4] 2.15% [at 8.39 µM] | activity change, negative = inhibition [5] -6.17% [at 8.39 µM] | activity change, negative = inhibition [6] -4.62% [at 8.39 µM] | activation [13] -1.72% [at 8.39 µM] | activity change, negative = inhibition [7] 0.0808% [at 8.38 µM]

CCCCCCCCC(CCCCCC)C(=O)O (configuration not stated)
inactive: Potency [1] | Potency [3] | Potency [14] | Potency [15] | Potency [16] | Potency [17] | Potency [8] | Potency [18] | Potency [9] | Potency [10] | Potency [11] | Potency [5] | Potency [6] | Potency [13] | Potency [7]

Clc1ccccc1CN1CCc2sccc2C1
inactive: Potency [1] | Potency [2] | Potency [3] | Potency [4] | Potency [6] | Potency [12] | Potency [13] | Potency [7]

CCC(=O)OCCOc1ccccc1
inactive: Potency [1] | Potency [2] | Potency [16] | Potency [19] | Potency [18] | Potency [9] | Potency [10] | Potency [11] | Potency [4] | Potency [5] | Potency [6] | Potency [13] | Potency [7]

c1ccc(-c2ccccc2-c2ccccc2)cc1
inactive: Potency [1] | Potency [2] | Potency [14] | Potency [15] | Potency [8] | Potency [18] | Potency [9] | Potency [10] | Potency [11] | Potency [5] | Potency [6] | Potency [12] | Potency [13] | Potency [7]

CC1CCCC1
inactive: Potency [1] | Potency [2] | Potency [3] | Potency [18] | Potency [9] | Potency [10] | Potency [11] | Potency [5] | Potency [6] | Potency [13] | Potency [7]

CC(C)c1c(C(=O)Nc2ccccc2)c(-c2ccccc2)c(-c2ccc(F)cc2)n1CC[C@@H](O)C[C@@H](O)CC(=O)O
inactive: Potency [1] | Potency [2] | Potency [3] | Potency [6] | Potency [13] | Potency [7]

CC(C)(C)c1ccc(C(O)CCCN2CCC(C(O)(c3ccccc3)c3ccccc3)CC2)cc1 (configuration not stated)
inactive: Potency [1] | Potency [2] | Potency [3] | Potency [5] | Potency [6] | Potency [12] | Potency [13] | Potency [7]

Cc1ccc(Cl)c(N)c1Cl
active: Potency [16] 18.2 µM
inactive: Potency [1] | Potency [3] | Potency [14] | Potency [15] | Potency [19] | Potency [17] | Potency [8] | Potency [18] | Potency [9] | Potency [10] | Potency [11] | Potency [4] | Potency [5] | Potency [6] | Potency [12] | Potency [13] | Potency [7]

O=S(=O)(O)c1ccccc1/C=C/c1ccc(-c2ccc(/C=C/c3ccccc3S(=O)(=O)O)cc2)cc1
active: Potency [15] 11.7 µM
inactive: Potency [1] | Potency [2] | Potency [16] | Potency [19] | Potency [17] | Potency [11] | Potency [6] | Potency [13] | Potency [7]

C#C[C@]1(O)CC[C@H]2[C@@H]3[C@H](C)CC4=C(CCC(=O)C4)[C@H]3CC[C@@]21C
inactive: Potency [1] | Potency [2] | Potency [15] | Potency [19] | Potency [17] | Potency [8] | Potency [7]
active: Potency [6] 23.7 µM

CNCCCN1c2ccccc2CCc2ccccc21
inactive: Potency [1] | Potency [2] | Potency [3] | Potency [8] | Potency [4] | Potency [5]

CN(C)CCOC(c1ccccc1)c1ccccc1
inactive: Potency [1] | Potency [2] | Potency [3] | Potency [4] | Potency [5] | Potency [13] | Potency [7]

CN(C)CCCN1c2ccccc2CCc2ccccc21
inactive: Potency [1] | Potency [2] | Potency [3] | Potency [9] | Potency [11] | Potency [4] | Potency [5] | Potency [13] | Potency [7]

Cc1cnc(C(=O)NCCc2ccc(S(=O)(=O)NC(=O)NC3CCCCC3)cc2)cn1
inactive: Potency [1] | Potency [2] | Potency [3] | Potency [17] | Potency [8] | Potency [5] | Potency [6] | Potency [7]

CN1CCN(C2=Nc3cc(Cl)ccc3Nc3ccccc32)CC1
inactive: Potency [1] | Potency [2] | Potency [3] | Potency [4] | Potency [5] | Potency [6]

O=C(NOCC1CC1)c1ccc(F)c(F)c1Nc1ccc(I)cc1Cl
inactive: Potency [1] | Potency [2] | Potency [14] | Potency [16] | Potency [19] | Potency [17] | Potency [9] | Potency [10] | Potency [11] | Potency [6] | Potency [13] | Potency [7]

COc1ccc2cc([C@H](C)C(=O)O)ccc2c1
inactive: Potency [1] | Potency [2] | Potency [3] | Potency [17] | Potency [5] | Potency [6] | Potency [13] | Potency [7]
